Results as given in PubChem BioAssay (NCI).
Compounds without any hit were thinned out: in the full panel of roughly 79,000, 15% have a hit. Values without a mark were called inactive. Calls of active or inactive are those of the source. No stated cut-off is given here; in the data, active means growth inhibition above about 70%; inactive means the rest.

Assay: NCI Yeast Anticancer Drug Screen. Data for the mec2-1 strain (AID 157)
Settings: S. cerevisiae mec2-1 strain, at 50.0 µM, stronger effect = higher value
In short: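 Cells of the genetically defined mec2-1 yeast strain are incubated with test compound. Inhibition of growth is calculated against vehicle-treated controls.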

In the case of `O=[N+]([O-])c1cc2no[n+]([O-])c2cc1N1CCOCC1`, the growth inhibition is reported as 99.3% (active).

Point of comparison: `O=C(O)c1cc(C(=O)O)cc(N(CCO)CCO)c1`, growth inhibition -6.45%. Against it:
- c1ccc2cc(N=NNc3ccc4ccccc4c3)ccc2c1 — higher, -4.1%
- CCC(Nc1nncs1)Nc1nncs1 — higher, 22.6%
- CC(=O)NC(Cc1ccc(C)cc1)C(=O)O (centres undefined) — higher, -3.75%
- CSCCC(Nc1ncnc2nc[nH]c12)C(=O)O (centres undefined) — higher, 3.05%
- CCOC(=O)c1c(-c2ccc([N+](=O)[O-])cc2)c(C#N)n(-c2ccccc2)c1C — higher, 36%
- O=c1cc(CNC2CC3CCC2C3)[nH]c(=O)[nH]1 (centres undefined) — higher, -1.2%
- CC1CN(C(=O)OCC23COC4(C)CCC(C)(OC2)N34)CC(C)O1 (centres undefined) — lower, -18%
- CCOc1ccc(N=Cc2c3ccccc3nc3ccccc23)cc1 — higher, 14.5%
- CC1(c2ccc(Cl)s2)NC(=O)NC1=O (centres undefined) — higher, -4.65%
- CCC(O)C(O)(c1ccccc1)c1ccccc1 (centres undefined) — higher, 8%
- CCCCCCCCCCCCCCCCCC(=O)c1ccc(OC)c(OC)c1 — lower, -12.8%
- NC(Cc1c[nH]c2ccc([N+](=O)[O-])cc12)C(=O)O (centres undefined) — lower, -28.6%
- COc1ccc2ncc(COC(=O)Nc3ccccc3)c(COC(=O)Nc3ccccc3)c2c1 — higher, -6.2%
- CCCCC(C=O)(CC)CCC#N (centres undefined) — higher, -2.55%
- NC(=S)NNCC(=O)CC(O)(C(F)(F)F)C(F)(F)Cl (centres undefined) — lower, -6.95%
- C=C1C(=O)OC2C1CCC1(C)CC(Br)C(=O)C(C)C21 (centres undefined) — higher, -1.1%
- COc1ccccc1N1C(Cl)C(=O)C1c1c[nH]c2ccccc12 (centres undefined) — lower, -40.3%
- Cc1c(C=O)cc(-c2ccccc2)n1C — higher, -3.25%
- CCOC(=O)c1[nH]n(-c2ccccc2)c(=O)c1C=NC(=S)c1cccnc1 — higher, 2.1%
- O=C(O)c1ccc(-c2ccc(O)cc2)cc1 — higher, 5.85%
- c1ccc(C2c3ccccc3-c3ncnc(N4CCCCC4)c32)cc1 (centres undefined) — higher, -3.15%
- O=C1C=CC2(CC=CCC2)CC1 (centres undefined) — lower, -8.4%
- COc1ccc(-c2nnc(-c3ccc(OC)cc3)nn2)cc1 — higher, 15.7%
- O=[N+]([O-])c1ccc(-c2ccc(-c3ccccc3)cc2)cc1 — lower, -12.7%
- O=C(O)c1ccc(C(=O)c2ccccc2)c(C(=O)O)c1 — higher, -1.8%
- O=C(c1ccc(Cl)c(Cl)c1)N1CCCCC1 — lower, -7%
- NC(CCC(=O)NC(CSSCCCCS(=O)O)C(=O)NCC(=O)O)C(=O)O (centres undefined) — lower, -8.2%
